# High-throughput results: PubChem, Broad Institute
# BJeLR viability = BJeLR cell viability loss, primary screen, luminescence, CellTiterGlo ATP; viability loss activity score, % (concentration not given with the values); BJeLR fibroblasts viability, 48 h; HRASV12, hTERT and SV40 LT/ST transformed; actives 0.64% (n = 30,000); in the data active = viability loss activity score above about 50%;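 also: higher score means fewer live cells and less ATP luminescence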
# A1 inhib = inducers of caspase activity in MEF A1-2A-BIM cells, primary screen, A1 inhibitor project, cell-based, CaspaseGlo luminescence. caspase-Glo luminescence, 3 h; percent of clofoctol signal, DMSO as zero. caspase activation, % (test concentration not listed). actives 0.51% (n = 21,000). AID 2241, 2010;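 active = most replicate scores above 10, or exactly half above 10 with mean activity above 10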;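 also: effector caspase 3 and 7 activity cleaving a DEVD luciferin substrate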
# Active calls of the source: *; . = no result shown. A selection: hits, their analogues and other compounds. The true share with any hit is near 0.89%.
SMILES,BJeLR viability,A1 inhib
CC1CCCCCC(=O)c2c(O)cc(O)cc2CC(=O)O1 (configuration not stated),-4.1,-0.1
COc1ccc2c(c1OC)C(=O)O[C@H]2[C@@H]1c2cc3c(cc2CCN1C)OCO3,1.3,-0.5
C=C(C)[C@@]12O[C@@H]1[C@@]1(C)C(=C[C@H]2O)CC[C@@H](O)[C@@H]1C,-4.7,0.0
CCC(C)(O)C(=O)O[C@H]1C(=O)O[C@@H]2C[C@H]3C(C)=CC(=O)[C@@H](O)[C@]3(C)[C@H]3[C@@]4(O)OC[C@]32[C@@H]1[C@@H](C)[C@H]4O (some centres not stated),113.6*,8.9
COc1cccc(OC)c1C1=NCC(=O)Nc2c1oc1ccc(Br)cc21,55.3*,3.4
Cc1ccc2cc3c(ccc4ccccc43)c3c2c1CC3,0.2,-0.5
CC(=O)OC[C@]12CCC(C)=C[C@H]1O[C@@H]1[C@H](O)[C@@H](OC(C)=O)[C@@]2(C)[C@]12CO2,122.4*,15.8*
C[C@@H]1C[C@@H]([C@H](O)CC2CC(=O)NC(=O)C2)C(=O)[C@@H](C)C1,61.4*,5.1
C[C@@H]1O[C@@H](O[C@@H]2C=C3CC[C@@H]4C(CC[C@]5(C)[C@@H](c6ccc(=O)oc6)CC[C@]45O)[C@@]3(C)CC2)[C@H](O)[C@H](O)[C@H]1O (some centres not stated),99.2*,0.1
c1ccc(C2CNCc3ccccc32)cc1 (configuration not stated),-0.2,-0.9
COC(=O)C1=COC(C)C2CN3CCc4c([nH]c5cc(OC)ccc45)C3CC12 (configuration not stated),-4.9,1.6
C[C@]12CC[C@H](O)C[C@H]1CCC1C2CC[C@]2(C)[C@@H](C3=CC(=O)OC3)[C@@H](O)C[C@]12O (some centres not stated),30.1,0.3
CCc1c(C(=O)OC)ncc2[nH]c3cc(OC)c(OC)cc3c12,-3.7,-1.3
CCn1cnc2c(Nc3cccc(Cl)c3)nc(N[C@@H]3CCCC[C@@H]3N)nc21,57.3*,26.1*
COc1cc(C2=NC(O)C(=O)Nc3ccc(Cl)cc32)ccc1O (configuration not stated),2.5,0.9
CO[C@H]1[C@H](O)[C@H](O[C@H]2CC[C@]3(C)C4CC[C@]5(C)C(C6=CC(=O)OC6)CC[C@]5(O)C4CC[C@@H]3C2)O[C@@H](C)[C@@H]1O (some centres not stated),111.3*,0.7
CNc1ccccc1C(=O)O,-6.5,0.2
CC1=C2[C@H]3OC(=O)[C@@H](C)[C@@H]3CC[C@@]2(C)C=CC1=O,0.1,0.3
NCCC1COc2ccccc2O1 (configuration not stated),-2.2,.
Cn1cnc(-n2oo2)c1C#N,-1.2,0.6
Brc1cccc(CN2CCN(Cc3cccc(Br)c3)CC2)c1,9.3,0.2
Oc1c(Cl)c(Cl)c(Cl)c(Cl)c1Cl,0.5,-0.1
Cc1ccccc1CN1CCN(C(C)C)CC1,-3.2,0.1
Cc1ccc(Oc2c(C)nc(C)nc2OC(=O)N(C)C)cc1,0.3,-0.3
CCOC(=O)C1=C(N)Oc2c(c(=O)oc3ccccc23)C12C(=O)N(CC(=O)OC)c1ccccc12 (configuration not stated),-4.0,1.0
SMILES,BJeLR viability,A1 inhib
CN1C2C[C@H](OC(=O)[C@H](CO)c3ccccc3)C[C@H]1[C@@H](O)C2,-3.1,-0.3
O=C(/C=C/c1ccccc1)OCC1OC(OC2OC=CC3C(O)C4OC4(CO)C23)C(O)C(O)C1O (configuration not stated),9.5,-0.2
C/C=C1/C[N+]2([O-])C3CC1C(CO)C2Cc1c3[nH]c2ccc(OC)cc12 (configuration not stated),3.4,-0.3
CN[C@@H]1C[C@@]2(C)O[C@@H]([C@@H]1OC)n1c3ccccc3c3c4c(c5c6ccccc6n2c5c31)C(=O)NC4,126.7*,83.8*
CCC(C)N=Cc1c(O)[nH]c(=O)[nH]c1=O (configuration not stated),-1.8,0.1
N#CC(CCN1CCN(c2ccccc2)CC1)(c1ccccc1)c1ccccc1,-1.3,0.7
CCCc1nc(-c2ccccn2)nc(OC(=O)N(C)C)c1Cc1c(F)cccc1Cl,-4.1,-0.2
CN1CC(C(=O)N[C@]2(C)O[C@@]3(O)[C@@H]4CCCN4C(=O)[C@H](Cc4ccccc4)N3C2=O)C=C2c3cccc4[nH]cc(c34)C[C@H]21 (some centres not stated),-1.5,-0.3
C=C(C)Cc1c(C)nc(SCC(=O)c2ccc(Cl)cc2)nc1OC(=O)N(C)C,-1.9,-0.2
C[C@@H]1CC([C@H](O)CC2CC(=O)NC(=O)C2)C(=O)[C@@H](C)C1 (some centres not stated),86.8*,4.2
CCCOC(=O)c1cc2c(cn1)[nH]c1ccccc12,3.3,-0.4
CNc1ccc2oc(C[C@@H]3OC4(CC[C@@H]3C)O[C@H](C(C)C(=O)c3ccc[nH]3)[C@H](C)C[C@H]4C)nc2c1C(=O)O (some centres not stated),72.5*,-1.2
CN1C2CCCC1CC(=O)C2,-0.7,0.4
C[CH2][Hg][S]c1ccccc1C(=O)O,141.9*,2.0
CN1CCc2nc(SCc3cccc(Cl)c3)c(C#N)cc2C1,0.8,.
C/C=C\C(=O)O[C@@H]1C[C@H]2O[C@@H]3C=C(C)C(=O)C[C@]3(C)[C@]1(C)[C@]21CO1,101.0*,10.9*
C=C1C([C@]2(C)C(CC(=O)OC)[C@@](C)(COC(C)=O)OC(=O)C[C@@H]2OC(C)=O)[C@@H](OC=O)[C@H](OC(=O)C(OC(C)=O)C(C)CC)[C@@]2(C)[C@H](c3ccoc3)CC(=O)C12O (some centres not stated),-6.2,-0.1
C[C@@H]1O[C@@H](O[C@@H]2C=C3CCC4C(CC[C@]5(C)[C@@H](c6ccc(=O)oc6)CC[C@]45O)[C@@]3(C)CC2)[C@H](O)[C@H](O)[C@H]1O (some centres not stated),121.3*,0.7
COC1CC(OC2CCC3(C)C(CCC4C3CCC3(C)C(C5=CC(=O)OC5)C(OC(C)=O)CC43O)C2)OC(C)C1OC1OC(COC2OC(CO)C(O)C(O)C2O)C(O)C(O)C1O (configuration not stated),96.0*,0.1
O=C(c1cnn(-c2ccccc2)c1-n1cccc1)N1CCC2(CC1)OCCO2,-1.9,0.1
N#Cc1c(/N=C/c2cc(Br)ccc2O)sc2c1C1CCN2CC1,-2.4,.
CC[C@@]1(O)C(=O)OCc2c1cc1n(c2=O)Cc2cc3c(O)cccc3nc2-1,106.7*,1.1
O=C1C=C2C=C[C@@H]3C[C@@]2(O1)[C@H]1CCCCN31,-1.9,0.3
CN1Cc2c(ccc3c2OCO3)C2C(O)Cc3cc4c(cc3C21)OCO4 (configuration not stated),72.1*,2.2
CC(=O)OC[C@]12C[C@H](O)C(C)=C[C@H]1O[C@@H]1[C@H](O)[C@@H](OC(C)=O)[C@@]2(C)[C@]12CO2,118.7*,13.3*
CC(C)=CC1C(C(=O)OCc2coc(Cc3ccccc3)c2)C1(C)C (configuration not stated),0.7,-0.4
